{"source": "PubChem BioAssay AID2661", "about": "(Broad Institute, 2010)", "note": "About 240 (0.075%) of roughly 320,000 compounds were called active.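 Rule for the calls: active = inhibition at or above 25%, using the most active replicate where run in duplicate; inactive = inhibition below 25%.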 This excerpt belongs to a sample that is enriched for actives."}
{"biological_target": "Serine/threonine-protein kinase 33 (Homo sapiens) (UniProt Q9BYT3)", "sequence (Q9BYT3 whole entry, looked up)": "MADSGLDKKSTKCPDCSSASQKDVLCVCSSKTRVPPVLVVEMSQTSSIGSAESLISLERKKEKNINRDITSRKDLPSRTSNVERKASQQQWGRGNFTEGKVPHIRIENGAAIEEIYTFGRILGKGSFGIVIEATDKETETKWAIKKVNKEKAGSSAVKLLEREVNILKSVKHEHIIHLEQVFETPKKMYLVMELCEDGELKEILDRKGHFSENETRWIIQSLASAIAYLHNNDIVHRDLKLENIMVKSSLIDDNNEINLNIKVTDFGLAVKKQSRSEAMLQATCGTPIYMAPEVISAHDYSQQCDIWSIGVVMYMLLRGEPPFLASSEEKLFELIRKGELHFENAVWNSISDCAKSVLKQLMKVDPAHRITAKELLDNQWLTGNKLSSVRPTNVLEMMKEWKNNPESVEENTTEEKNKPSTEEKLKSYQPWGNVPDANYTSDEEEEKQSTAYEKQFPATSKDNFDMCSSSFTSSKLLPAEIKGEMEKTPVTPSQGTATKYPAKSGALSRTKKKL", "experiment": "inhibitors of purified STK33 kinase, primary screen, biochemical, ADP-Glo luminescence, homogeneous, cell-free (AID 2661)", "conditions": "purified STK33, MBP phosphorylation, at 10 µM, active compounds read high"}
{"compound": "CCOC(=O)COc1cc(O)c2c(=O)cc(-c3ccccc3)oc2c1", "inhibition": "1.27% (inactive)"}
{"compound": "COC(=O)[C@]1(Cc2ccccc2)N[C@H](CN(C)S(=O)(=O)c2ccc(F)cc2)[C@@H]2C(=O)N(Cc3ccccc3)C(=O)[C@@H]21", "inhibition": "0.777% (inactive)"}
{"compound": "C[C@H](NS(=O)(=O)c1ccc(Cl)cc1)C(=O)OCC(=O)N1CCOCC1", "inhibition": "-1.2% (inactive)"}
{"compound": "COCC(C)n1c(SCC(=O)NC2CCCCC2C)nc2ccccc2c1=O", "note": "(stereo not given)", "inhibition": "1.21% (inactive)"}
{"compound": "C=CC[C@@H](CC(=O)N[C@@H](CO)Cc1ccccc1)C(=O)N[C@H](COC(=O)[C@H](CC=C)CC(=O)OC(C)(C)C)Cc1ccccc1", "inhibition": "-0.409% (inactive)"}
{"compound": "Cn1c(N)c(C(=O)COC(=O)c2ccc3ccccc3c2)c(=O)n(C)c1=O", "inhibition": "-1.35% (inactive)"}
{"compound": "CCOC(=O)[C@H]1[C@H]2COc3cc(OC)ccc3[C@@H]2N2C(=O)CN(Cc3ccc(Cl)cc3)C(=O)[C@@]12C", "inhibition": "0.914% (inactive)"}
{"compound": "COc1cc(C(=O)NC2CCN(C)CC2)ccc1Nc1ncc2c(n1)N(C1CCC(O)CC1)CCC(=O)N2C", "note": "(stereo not given)", "inhibition": "54.5% (active)"}
{"compound": "N=c1c2c(-c3ccccc3)c(-c3ccccc3)n(Cc3ccccc3)c2ncn1CCCO", "inhibition": "-0.27% (inactive)"}
{"compound": "CC(C)Cn1c(SCC(=O)Nc2ccc(Cl)cc2F)nc(O)cc1=O", "inhibition": "-0.953% (inactive)"}
{"compound": "COC(=O)[C@]1(CC(C)C)N[C@H](c2ccc(SC3CCCCC3)cc2)[C@@H]2C(=O)N(C)C(=O)[C@@H]21", "inhibition": "-0.318% (inactive)"}
{"compound": "CC1CCCCC1NCC(=O)Nc1ccccc1C(=O)Nc1ccccc1", "note": "(stereo not given)", "inhibition": "0.481% (inactive)"}
{"compound": "O=C1CCC/C=C\\C[C@@H](CC(=O)N(CCO)Cc2ccccc2)C(=O)NCCO1", "inhibition": "-0.894% (inactive)"}
{"compound": "COc1ccc(-n2cnc3cc(C(=O)NC4CCCC4)ccc32)cc1", "inhibition": "-0.505% (inactive)"}
{"compound": "O=C(CN1C(=O)NC2(CCCCCC2)C1=O)Nc1ccc([N+](=O)[O-])cc1", "inhibition": "-2.25% (inactive)"}
{"compound": "CC(C)(C)OC(=O)C[C@H]1C/C=C\\C[C@@H](CC(=O)N[C@H](CO)Cc2ccccc2)C(=O)NC[C@@H](c2ccccc2)OC1=O", "inhibition": "-0.103% (inactive)"}
{"compound": "CC(Oc1ccc2c(-c3ccccc3)cc(=O)oc2c1)C(=O)NC(Cc1c[nH]c2ccccc12)C(=O)O", "note": "(stereo not given)", "inhibition": "-3% (inactive)"}
{"compound": "O=C(CCc1ccc(S(=O)(=O)N2CCOCC2)cc1)OCC(=O)c1ccc(Br)cc1", "inhibition": "2.88% (inactive)"}
{"compound": "CC1Cc2ccccc2N1S(=O)(=O)c1cccc(C(=O)OCC(=O)N2CCOCC2)c1", "note": "(stereo not given)", "inhibition": "-1.13% (inactive)"}
{"compound": "CC(OC(=O)c1c(F)cccc1F)C(=O)NCCC1=CCCCC1", "note": "(stereo not given)", "inhibition": "-0.382% (inactive)"}
{"compound": "COCCN(CCOC)S(=O)(=O)NC[C@H]1O[C@@H](n2cnc3c(N)ncnc32)[C@H](O)[C@@H]1O", "inhibition": "-0.284% (inactive)"}
{"compound": "COc1cc(OC)cc(C(=O)NNC(=O)Cc2cccs2)c1", "inhibition": "-0.657% (inactive)"}
{"compound": "Cc1ccc(NS(=O)(=O)c2ccc(C(C)C)cc2)cc1S(=O)(=O)N1CCOCC1", "inhibition": "-3.33% (inactive)"}
{"compound": "O=C1N[C@@H](c2ccccc2)COC(=O)[C@H](Cc2ccc(F)cc2)C/C=C\\C[C@@H]1CC(=O)N(CCO)Cc1ccccc1", "inhibition": "0.44% (inactive)"}
{"compound": "COc1ccc(C(=O)Nc2cc(S(=O)(=O)N3CCCC3)ccc2Cl)cc1", "inhibition": "0.138% (inactive)"}
{"compound": "CCn1c(/C=C/c2ccc([N+](=O)[O-])o2)nc2ccccc2c1=O", "inhibition": "84.6% (active)"}
{"compound": "COc1cc(OC)cc(-c2sc3ccc(OC)cc3c2-c2ccc3cc[nH]c3c2)c1", "inhibition": "1.63% (inactive)"}
{"compound": "CC(=NNC(=O)c1ccc2nc[nH]c2c1)c1ccc(Br)cc1", "inhibition": "-0.319% (inactive)"}
{"compound": "NC(=O)Nc1ccc(C(=O)OCC(=O)NC2CCCc3ccccc32)cc1", "note": "(stereo not given)", "inhibition": "-0.0928% (inactive)"}
{"compound": "C=CC[C@@H](CC(=O)N[C@H](CO)Cc1ccccc1)C(=O)N[C@H](C)COC(=O)[C@@H](CC=C)Cc1ccc(F)cc1", "inhibition": "-1.41% (inactive)"}
{"compound": "CC1CC(=NNC(=O)C2COc3ccccc3O2)CC(C)(C)C1", "note": "(stereo not given)", "inhibition": "-2.29% (inactive)"}
{"compound": "O=C(NCc1ccc2c(c1)OCO2)c1cc([N+](=O)[O-])ccc1N1CCOCC1", "inhibition": "0.302% (inactive)"}
{"compound": "CCN(C[C@H]1N[C@@](CC)(C(=O)OC)[C@H]2C(=O)N(C)C(=O)[C@@H]12)C(=O)Nc1ccc(F)cc1", "inhibition": "-1.58% (inactive)"}
{"compound": "Cc1ccc(S(=O)(=O)N2[C@@H](c3cccc4ccccc34)C(C(=O)O)=C[C@H]2C(C)(C)C)cc1", "inhibition": "-1.33% (inactive)"}
{"compound": "CC(C)NC(=O)Nc1cccc2c1O[C@H](CN(C)S(=O)(=O)c1cccs1)[C@@H](C)CN([C@H](C)CO)C2=O", "inhibition": "-0.082% (inactive)"}
{"compound": "CCCc1cc(=O)[nH]c(SCC(=O)Nc2ccc(S(=O)(=O)N3CCCC3)cc2)n1", "inhibition": "-1.05% (inactive)"}
{"compound": "COc1ccc2sc(-c3ccc(S(C)(=O)=O)cc3)c(C#Cc3cncn3C)c2c1", "inhibition": "-0.341% (inactive)"}
{"compound": "Cc1cccc(NC(=S)Nc2ccc3cn[nH]c3c2)c1", "inhibition": "11.6% (inactive)"}
{"compound": "CC(C)n1cnc2c(Nc3cccc(Cl)c3)nc(N(CCO)CCCO)nc21", "inhibition": "55.5% (active)"}
{"compound": "COc1ccc(C2(c3ccc(OC)cc3)NC(=O)N(CC(=O)Nc3cc(C)on3)C2=O)cc1", "inhibition": "-0.176% (inactive)"}
{"compound": "O=C1OC[C@@H]2CCCN2C(=O)[C@H](CC(=O)N(CCO)Cc2ccccc2)C/C=C\\CC[C@@H]1Cc1ccc(F)cc1", "inhibition": "-0.762% (inactive)"}
{"compound": "COc1cc(C=NNC(=O)c2cccnc2)ccc1OC(=O)c1ccccc1F", "inhibition": "-0.897% (inactive)"}
{"compound": "COc1ccccc1C(=O)COC(=O)COc1ccc(C#N)cc1", "inhibition": "5.03% (inactive)"}
{"compound": "O=C(COC(=O)c1n[nH]c2ccccc12)Nc1ccccc1Br", "inhibition": "-1.11% (inactive)"}
{"compound": "CN(CC(=O)Nc1ccc(C(N)=O)cc1)S(=O)(=O)c1ccc2c(c1)OCCO2", "inhibition": "-0.492% (inactive)"}
{"compound": "Cc1ccc(C2(C)NC(=O)N(CC(=O)N3CC(=O)Nc4ccccc43)C2=O)cc1", "note": "(stereo not given)", "inhibition": "-1.43% (inactive)"}
{"compound": "CC(C)(C)OC(=O)C[C@@H]1C/C=C\\C[C@@H](CC(=O)N[C@@H](CO)Cc2ccccc2)C(=O)N2CCC[C@H]2COC1=O", "inhibition": "-0.177% (inactive)"}
{"compound": "O=C(COC(=O)c1ccc(F)cc1)NCC1COc2ccccc2O1", "note": "(stereo not given)", "inhibition": "-0.961% (inactive)"}
{"compound": "O=C(COc1ccccc1F)Nc1nc(-c2ccccn2)cs1", "inhibition": "-1.01% (inactive)"}
{"compound": "Cc1ccc(C)c(S(=O)(=O)N2CCN(c3ncnc4sccc34)CC2)c1", "inhibition": "-3.05% (inactive)"}
{"compound": "Fc1ccccc1-c1cc2cc3c(cc2cn1)OCO3", "inhibition": "1.15% (inactive)"}
{"compound": "C[C@H](CO)N1C[C@H](C)[C@H](CN(C)C(=O)Nc2ccc(C(F)(F)F)cc2)Oc2c(NC(=O)c3ccncc3)cccc2C1=O", "inhibition": "-1.64% (inactive)"}
{"compound": "COc1ccc(S(=O)(=O)N2CCOCC2)cc1NC(=O)CSc1nnc(NC2CC2)s1", "inhibition": "-0.646% (inactive)"}
{"compound": "CC1CCN(C2=NC(=O)/C(=C/c3cn[nH]c3-c3ccccc3)S2)CC1", "inhibition": "0.902% (inactive)"}
{"compound": "CN(CC(=O)NCCc1ccc(S(N)(=O)=O)cc1)CC(=O)Nc1ccc(F)c(F)c1F", "inhibition": "-2.4% (inactive)"}
